# Only some compounds are listed: those with a hit (about 2.8% of all), similar ones and a draw of the others.
# BRCA1 expr act: increases BRCA1 expression; 1.1% of 380,000 active; MCF7-BRCA1-FFLuc reporter, luminescence, 48 h; response scale: scaled: vehicle 0%, 10 µM genistein 100%; Potency, µM (doses to about 46.1 µM), inactives show at the highest dose activation, usual class: activators; further: nearly all actives have a fitted effect of over 80% in size
#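 Compounds are tested at multiple concentrations on MCF7 BRCA1-luciferase reporter cells seeded at 2000 per well; after 48 h, a single luminescence end-point is taken and curves fitted to the normalized data.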
# Mito fusion yeast: mitochondrial division inhibition or fusion activation; 0.23% of 320,000 active; Potency, µM (titrated, usually from 46.1 µM), inactives show at the top dose growth rescue (activation), hits mostly activators; S. cerevisiae fusion-defective mutant growth rescue, CellTiterGlo 48 h; further: % of control where 0% means no effect; nearly all actives have a fitted effect of over 45% in size
#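 Growth-rescue viability read-out: after 48 h at the non-permissive 37C in glycerol/ethanol YPEG, yeast mitochondrial fusion mutants are measured by CellTiterGlo luminescence; compounds (23 nl pinned per well) restoring growth score as division inhibitors or fusion activators.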
# GLP-1R inv ag: acts as inverse agonist at human GLP-1 receptor | Potency, µM (titrated, usually from 38.3 µM), without a hit: at the top dose activity change, negative = inhibition, hits mostly inhibitors | P43220 | HEK293 GLP-1R CRE-luciferase, luminescence, 24 h; GLP-1R form is constitutively active | 1.6% of 410,000 active; further: on the % scale 0 is the no-effect control and ±100 the full control effect; nearly all actives have a fitted effect of over 55% in size
# Target sequence (P43220 whole entry, looked up): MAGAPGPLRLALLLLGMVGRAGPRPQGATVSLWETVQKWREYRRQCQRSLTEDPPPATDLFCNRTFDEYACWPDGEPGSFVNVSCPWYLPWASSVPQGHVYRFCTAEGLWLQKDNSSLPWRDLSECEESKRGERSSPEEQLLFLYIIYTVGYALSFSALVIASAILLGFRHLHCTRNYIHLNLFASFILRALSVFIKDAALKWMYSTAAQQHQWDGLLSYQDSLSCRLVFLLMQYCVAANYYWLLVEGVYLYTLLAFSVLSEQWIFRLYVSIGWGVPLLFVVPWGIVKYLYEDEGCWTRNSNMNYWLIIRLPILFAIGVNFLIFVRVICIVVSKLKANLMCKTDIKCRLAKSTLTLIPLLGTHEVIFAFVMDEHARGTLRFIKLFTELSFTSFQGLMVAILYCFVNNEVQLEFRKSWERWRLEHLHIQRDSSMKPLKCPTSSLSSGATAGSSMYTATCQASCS
#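 qHTS in 1536-well format: reporter HEK293 cells expressing constitutive GLP-1R activity in DMEM + 10% Nu serum, 24 hr with compounds at 37 deg C, luminescence read after 12 min with detection reagent.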
# HEK293 tox: cytotoxicity counter-screen for GLP-1 receptor inverse agonists | HEK293 cAMP-luciferase reporter cells, luminescence, 24 h | Potency, µM (titrated, usually from 38.3 µM), for inactives: top-dose activity change, negative = inhibition, most hits filed as inhibitors | 0.13% of 410,000 active;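 further: loss of luciferase light is scored as toxicity; on the % scale 0 is the no-effect control and ±100 the full control effect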
#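 To flag toxic compounds, the library was rerun on cells for 24 hr at 37 deg C and 5% CO2. Viability-linked luminescence was captured 12 min after adding luciferase detection reagent.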
# GLP1R ag: activates the human GLP-1 receptor | HEK293 GLP-1R CRE-luciferase, luminescence, 4-6 h; cells express a hypersensitive GLP-1R form | Potency, µM (top dose mostly 45.6 µM), for inactives: at the highest dose activation, actives largely listed as activators | P43220 | 0.007% of 380,000 active; further: % of control where 0% means no effect
# Numbers without * were called inactive; i = inactive; ? = inconclusive; . = no result shown; [ ] = dose if it differs, or a comment. The call rests on the fitted dose curve; in most records, active means well fitted curve in the direction sought with a large enough effect; inconclusive means small, poorly fitted or top-dose-only effect, or another doubt; inactive means no such curve, though single readings can be large; an effect the other way counts as inactive or inconclusive. Potency means the concentration at half of the fitted maximal effect.
SMILES,BRCA1 expr act,Mito fusion yeast,GLP-1R inv ag,HEK293 tox,GLP1R ag
COc1cccc(-c2nc3ccc(C(=O)N4CCCC(O)C4)cc3o2)c1 (centres undefined),3.2µM*,-3%,23%,-2%,2%
CCc1nn2c(=O)cc(COc3ccc(/C=C(\C#N)C(=O)Nc4ccc(F)cc4)cc3OC)nc2s1,13%,.,10%,3%,-2%
CCOC(=O)/C(C#N)=C(C)/C=C1\Sc2ccccc2N1CC,3.2µM*,8%,27%,2%,18%
CCC(=O)C1CCCN(C(=O)c2ccc3nc(-c4cccc(OC)c4)oc3c2)C1 (centres undefined),98%,-6%,-20%,-6%,9%
CCCCCNc1nc2sc3c(c2c(=O)n1-c1cccc(Cl)c1)CCN(C)C3,-53%,-5%,?,?,21%
Fc1ccc(-c2nnc3n2CCCCC3)cc1,-13%,16µM*,0%[7.66 µM],15%[7.66 µM],6%
Cc1ccc2cc3cc(C(=O)N4CCCCC4C)oc3nc2c1 (centres undefined),?,8%,?,3%,7%
CCCCn1c(N)c(N(CCOC)C(=O)C2CC(=O)N(c3cccc(SC)c3)C2)c(=O)[nH]c1=O (centres undefined),-3%,-5%,1%,5%,-11%
CC(NCc1ccc(-c2ccccc2)cc1)C(O)c1ccccc1 (centres undefined),-66%,-2%,7.9µM*,?,-5%
Cn1c(=O)[nH]c(=O)c2c1nc(N1CCCCC1)n2CCSc1nc2ccccc2o1,-7%,0%,-18%,1%,27%
CN1CCN(c2ccc(Cl)cc2NC(=O)c2cc(=O)[nH]c3ccccc23)CC1,-1%,4%,?,-30%,17%
O=C(CCNS(=O)(=O)c1ccccc1)NCCCSc1ccccc1,-15%,-1%,10%,8%,-4%
Cc1c(C)n(CCc2ccccc2)c2ncnc(NCCCN(C)C)c12,-68%,4%,2µM*,-27%,1%
O=C(CNc1cccc(S(=O)(=O)N2CCCC2)c1)Nc1ccc(C(F)(F)F)cc1,-48%,-4%,10µM*,10%,-4%
O=C(NCC1CC1)c1cccc2c(-c3ccc(F)c(F)c3)coc12,3.5µM*,.,?,2%,15%
CCNC(=O)c1c(O)c2ccccc2[nH]c1=O,-53%,-4%,10µM*,136%,4%
Cc1cc(C(C)(C)C)ccc1OCCOCCN1CCCC1,-48%,-8%,13µM*,6%,2%
COc1cc(C)ccc1OCc1cc(C(=O)NC(c2ccccn2)C(F)(F)F)no1 (centres undefined),-17%,.,13µM*,4%,6%
Cc1onc(-c2ccccc2Cl)c1C(=O)Nc1nc2c(s1)CCCC2,69%,10%,10µM*,-1%,-7%
Cc1cccc(OC2CCN(Cc3nc(CC4CC4)no3)CC2)c1,0%,2%,13µM*,17%,8%
O=S1(=O)CCS(=O)(=O)C1c1ccccc1,-39%,.,11µM*,?,-9%
COc1ccc(OC2CCN(S(=O)(=O)c3ccc(OC)cc3)CC2)cc1,3%,?,10µM*,10%,5%
O=C(COc1cccnc1[N+](=O)[O-])Nc1cc(Cl)ccc1Cl,11µM*,.,15%,12%,11%
O=C(NCc1ccccc1)C(c1ccc(C(F)(F)F)cc1)n1c(=O)c(-c2cc3ccccc3[nH]2)nc2ccccc21 (centres undefined),.,.,4.5µM*,i,.
CCN(CC)c1ccc(CNc2nc3ccccc3n2CCN2CCCCC2)cc1,-64%,-11%,?,?,16%
SMILES,BRCA1 expr act,Mito fusion yeast,GLP-1R inv ag,HEK293 tox,GLP1R ag
COc1ccccc1N(C)S(=O)(=O)c1ccc(C(=O)NNC(=O)c2ccccc2O)cc1,-74%,3%,?,-5%,-11%
COc1ccc(NC2=NC(=S)N(c3cccc(C)c3)C23CCCCC3)cc1,-36%,-4%,11%,1%,-5%
CCOC(=O)COc1ccc2c(c1)c(C(C)=O)c(C)n2-c1ccc(OC)cc1,21%,-7%,?,1%,11%
O=C1CC(N2CCN(c3ccccn3)CC2)C(=O)N1CC(c1ccccc1)c1ccccc1 (centres undefined),-32%,-3%,13µM*,0%,-1%
Cc1cccc(N2CCN(C(=O)c3ccc(S(=O)(=O)N(C)c4ccccc4)cc3)CC2)c1C,-94%,.,1µM*,-25%,3%
Cc1noc(C)c1S(=O)(=O)N(CC(=O)NCCc1ccc(Cl)cc1)c1ccc(C(C)C)cc1,1%,.,-23%,4%,-1%
COc1ccc(-c2cc3nc[nH]c(=O)c3s2)cc1,6%,6%,9%,-5%,-2%
NC1(C(=O)O)CC1,6%,-30%,21%,3%,-2%
COc1ccc(-c2nc(C(=O)NCC3CCCO3)cc3c2[nH]c2ccccc23)cc1 (centres undefined),-73%,-13%,10µM*,?,-5%
Cc1ccc(S(=O)(=O)NC(=O)C2(C)CCN2C(=O)C2CCCCC2)nc1 (centres undefined),6%,.,10%,0%,-4%
N#C/C(=C\Nc1ccc2c(c1)OCCO2)C(=O)NCc1ccco1,0%,9%,-9%,4%,19%
Cc1ccc(S(=O)(=O)N2C/C=C\CN(S(=O)(=O)c3ccccc3Br)CC2)cc1,0%,.,10µM*,2%,1%
CC(/C=C/c1ccccc1F)=N\NC(=O)c1ccc(Cl)cc1,3%,16%,?,8%,6%
CC1CCCN(C(=O)c2cc3ccc4cccnc4c3[nH]2)C1 (centres undefined),.,.,6.3µM*,-2%,.
CC(=O)c1ccc(N2CCN(S(=O)(=O)c3ccc(-c4cc(C)no4)s3)CC2)cc1,9%,8%,-3%,5%,3%
COC(=O)C1=C(CN2CCc3ccccc32)NC(=O)NC1c1cc(C)ccc1C (centres undefined),-54%,12%,8.9µM*,-24%,-12%
Cc1cc(C)cc(-n2ccnc2SCC(=O)Nc2ccc(C)c(Cl)c2)c1,0%,.,8.9µM*,1%,-1%
CCCCOC(=O)C1CN(c2ccccc2)N=C1C(=O)OCC (centres undefined),-31%,-3%,10µM*,13%,1%
COc1ccc(-c2cn(-c3ccc(C)cc3)c(=O)n2CC(=O)Nc2ccc(OC)cc2OC)cc1,16%,10%,-12%,-17%,-2%
O=C1c2ccsc2SCCN1Cc1cccc(Cl)c1,-1%,1%,13µM*,-13%,5%
Cc1c(Cl)c(C(=O)NNC(=S)Nc2ccc(F)cc2)nn1C,61%,4%,12%,-12%,8%
O=C(CSc1ccc2c(c1)OCCO2)NCCc1ccc(Cl)cc1Cl,-12%,20%,11µM*,28%,3%
